Measured values as given in the supplement of paper PMC6555819.

The sequences below were run on VDR:RXRa (NR concentration 270 nM, RXRa partner concentration 90 nM) (assay: PBM binding z-score (relative to random genomic background probes); higher = stronger binding; sequences stand for … in GC…GCGATTGACAGCGTAGAATGAAGG).
Method: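 Protein-binding microarray (Agilent 4x180K custom design, double-stranded 60-nt probes: 5' GC cap, 34-nt variable region, 24-nt constant primer region; full probe sequence given). Purified or IVT nuclear receptor:RXRα heterodimers (3:1 NR:RXRα, mostly 270:90 nM) or homodimers were incubated for 1 h in PBS with 2% milk and no ligand, then detected with Alexa488 antibodies. Fluorescence from o1-orientation probes (~5 replicates averaged) was converted to z-scores against 500 random hg19 background probes. Variable regions are seed direct-repeat (DR0–DR5) sites, all their single-nucleotide variants and half-site ablations.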
With TCTTGTAGATCAATAGCGGTTAAGAAAGTGCGCT the PBM binding z-score was 0.46.
For CAAACTAGGTCACCGGAACGTCAAAGTCCGCATG, the PBM binding z-score was 2.48.
CCTCGGAGGACAATAGGAGGTCAGAGCTGCCAGA was tested, and the PBM binding z-score was 1.51.
AGAATGAGGTTACCAAAGATGAGGGAAACGCTTG gave a PBM binding z-score of 1.03.
TCTCGGAGGACACGAAGGTCCGAGCTTTCCAGAG gave a PBM binding z-score of 0.0624.
For CAAACTAGGTCAAGAGGTCAACGTCCGCTTCCCG, the PBM binding z-score was 5.97.
ACCATTAGTTGACTTAGGGCAACCGATACGACGC gave a PBM binding z-score of 0.475.
Work on ATCTCTAGGTAAAGATCGTTCAGTGAATGCAAAT yielded a PBM binding z-score of 0.221.
GGAACGAGAGCAAGTTGATAGCAGAGTTTGATGG was tested, and the PBM binding z-score was -0.392.
In the case of ACCGAAAGGTCGAAGGTGAGTATACCCACCCGAA, the PBM binding z-score is reported as 2.95.
For TCTGCTAGGTCAACGATGTTCAGCTAATCTGCTA, the PBM binding z-score was 1.67.
Work on GCATTTAGGTAATACAAGGTGAAAGTCCGATTGT yielded a PBM binding z-score of 0.176.
In the case of TCTGCTAGTTCAGTTGGTCAGCTAACGAGCTGCC, the PBM binding z-score is reported as -0.158.
CCTACTGGGCAAAGGTCATTGATCAGTCAAAGCA showed a PBM binding z-score of 4.36.
GCAGACAGGTGAAACGCAGGTAACTCAGGGTGGC was tested, and the PBM binding z-score was -0.544.
Work on TCTTGTAGATCAAAGGTTCAGAAAGCCGAAGCCT yielded a PBM binding z-score of 1.47.
TGTTGTAGATCAATAGAGGTTAAGAAAGTGCGCT gave a PBM binding z-score of 1.92.
For TTACCAAGGAGAAGGTCGTTGATCCCTCTGTAGA, the PBM binding z-score was 0.838.
In the case of TTACCAAGGTGAAGGTCGATGATCCCTCTGTAGA, the PBM binding z-score is reported as 0.54.
For TCTCGGAGGACACGAAGGTTAGAGCTTTCCAGAG, the PBM binding z-score was 0.237.
TCGATTAGGTTAGTCGGGGCATTCAGCCAACATA was tested, and the PBM binding z-score was 2.14.
ATATCTAGGTTATCGGGTCATTCAGTTTGCGCAT gave a PBM binding z-score of 5.12.
GCATATAGGTAATACAACGTGAAAGTCCGATTGT was tested, and the PBM binding z-score was -0.316.
For CCTGCTAGGTCAGTGGTCAGCTAAAGCAGCTCGC, the PBM binding z-score was -0.183.
For GCAGATAGGTAATACAAGGTGAAAGTCCGATTGT, the PBM binding z-score was 0.13.
In the case of AGTCAAAGTTCATCTATGTAACGTAAGATATGCT, the PBM binding z-score is reported as 4.75.
AATATTAGTTGACTTAGGGCAACCGATACGACGC was tested, and the PBM binding z-score was 0.46.
CCTACTGGGCCATTCAGAGGTCATTTATCATATG showed a PBM binding z-score of 3.73.
GCTAGTTGGTCAGTAAAAGGTCACACAACGGTCG gave a PBM binding z-score of 4.19.
Work on TCATATAGGTAATACAGGTGAAAGACGGCATCTA yielded a PBM binding z-score of 1.02.
Work on CTCGAAAGGTCGTGCTCAGGTGCGTATACCAAAC yielded a PBM binding z-score of 3.57.
Sequence CATTACGGGTCACGAGGTTATAGCACGACGAGCG has a PBM binding z-score of 5.57.
CGTCCAAGGTCAATACTAGGTCAGTGAAAGCATT showed a PBM binding z-score of 4.63.
With GCGACTGGGGCAAAGCAGGTCACCATAAGGTTGG the PBM binding z-score was 2.52.
For CGAACTAGGTCATTGACAGGACAGTGAGTAGTAA, the PBM binding z-score was 2.18.
Work on ATCTCTAGGTAAAGTTCAGTTAAAGATCGATAGA yielded a PBM binding z-score of 1.82.
With ATCGAGAGGTCGTGAGGTGAGTATACAGAAAGGC the PBM binding z-score was 3.3.
Sequence CAAACTAGGTCACGAAAAGTCAAAGTCGAATGAC has a PBM binding z-score of 2.71.
In the case of AGATGTAGGTTATCGGGTCATTCAGTTTGCGCAT, the PBM binding z-score is reported as 5.35.
TCATATAGGGAAATGCTAGGTGAAAGTCCGATCT showed a PBM binding z-score of 0.702.
